Laboratory results reported in PubChem BioAssay (EPA / NIEHS).
Activity calls are given as the source filed them. How the source made its calls: active means hit-call score of the fitted dose curve at least 0.9, where 1 is the maximum; inactive means score below 0.9.

Experiment: CCTE_Simmons_MITO_inhib_resp_rate: CCTE's HepG2 Seahorse XF Respirometric Screening Assay at Inhibited Respiratory State [full ETC block], Simmons Lab (AID 2284006)
Conditions: actives raise or lower the signal
Experimental: CCTE_Simmons_MITO is cell-based, respirometric assay using HepG2 cells and a Seahorse XF Analyzer to measure oxygen consumption rates over four temporal phases spanning a total of 72 minutes: pre-injection (pre-treatment), basal (following test compound injection), maximal (following FCCP uncoupler injection), and inhibited (following rotenone/antimycin A injection)CCTE_Simmons_MITO_inhib_resp_rate is one of 4 assay components calculated from the CCTE_Simmons_MITO assay. It is designed to make measurements of inhibited respiration using a form of respirometric reporter, as detected with […] signals by Seahorse XF96 technology. Data from the assay component CCTE_Simmons_MITO_inhib_resp_rate was analyzed at the endpoint, CCTE_Simmons_MITO_inhib_resp_rate_OCR, with bidirectional fitting relative to DMSO as the negative control and baseline of activity. Using a type of respirometric reporter, measures of inhibited respiration for gain or loss-of-signal activity can be used to understand cellular oxygen consumption as it relates to cellular respiration. To generalize the intended target to other relatable targets, this assay endpoint is annotated to the mitochondria intended target family, where the subfamily is respiration.
Test chemicals were administered as a titrated series of 7 concentrations from 125 nM up to 100 uM [final] prior to kinetic endpoint detection at 6 minute intervals [3 min mix followed by 3 minutes measure] for 72 minutes. Three biological replicates of technical singles were run for every chemical concentration tested. Dimethylsulfoxide [DMSO] was used as the vehicle control. The electron transport chain inhibitor fenpyroximate was used as the positive control for decreased basal respiration and was administered as a titrated series of 6 concentrations from 250 nM up to 2.75 uM [final] with technical triplicates for the top concentration only. The uncoupler 2,4-dintirophenol was used as the positive control for increased basal respiration and was administered as a titrated series of 6 concentrations from 938 nM up to 40 uM [final] with technical triplicates for the top concentration only. A Seahorse XF Analzyer is required to measure the response.

SMILES | outcome | AC50
CC[C@H](C)[C@H]1O[C@]2(C=C[C@@H]1C)C[C@@H]1C[C@@H](C/C=C(\C)[C@@H](O[C@H]3C[C@H](OC)[C@@H](O[C@H]4C[C@H](OC)[C@@H](O)[C@H](C)O4)[C@H](C)O3)[C@@H](C)/C=C/C=C3\CO[C@@H]4[C@H](O)C(C)=C[C@@H](C(=O)O1)[C@]34O)O2 (tested in a mixture with another compound) | inactive | 
CCC(C)(NC(=O)c1cc(Cl)c(C)c(Cl)c1)C(=O)CCl (stereo not given) | inactive | 
CCOCN(C(=O)CCl)c1c(C)cccc1CC | inactive | 
CCC(C)Nc1c([N+](=O)[O-])cc(C(C)(C)C)cc1[N+](=O)[O-] (stereo not given) | inactive | 
O=C(O)CCCOc1ccc(Cl)cc1Cl | inactive | 
CC1(c2ccc(Oc3ccccc3)cc2)OC(=O)N(Nc2ccccc2)C1=O (stereo not given) | inactive | 
CC(C)(C)C(O)/C(=C\c1ccc(Cl)cc1Cl)n1cncn1 (stereo not given) | inactive | 
Oc1cc(Cl)ccc1Oc1ccc(Cl)cc1Cl | inactive | 
CCCN(CCOc1c(Cl)cc(Cl)cc1Cl)C(=O)n1ccnc1 | inactive | 
Oc1ccc(Cl)cc1Cc1ccccc1 | inactive | 
N#Cc1c(Cl)c(Cl)c(Cl)c(C#N)c1Cl | inactive | 
C#CCN1C(=O)COc2cc(F)c(N3C(=O)C4=C(CCCC4)C3=O)cc21 | inactive | 
O=C(O)COc1ccc(Cl)cc1Cl | inactive | 
CCOC1Oc2ccc(OS(C)(=O)=O)cc2C1(C)C (stereo not given) |  | 33.9 µM (active)
COP(=S)(OC)Oc1ccc([N+](=O)[O-])cc1 | inactive | 
